# HT1080NT lethal = kills 2HG-producing HT-1080-NT fibrosarcoma cells | HT-1080-NT fibrosarcoma viability, CellTiter-Glo ATP luminescence, 48 h | Potency, µM (titrated, usually from 46.1 µM), inactives show at the top dose activity, negative = less viability, actives largely listed as cytotoxic | hit rate 1.6% among 360,000;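 further: NT is the 2HG producing partner of a matched IDH1 knockdown line; potency means the concentration at half of the fitted maximal effect; 0% = DMSO-treated cells and -100% = media-only wells without cells; nearly all actives have a fitted effect of over 55% in size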
#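 Toxicity toward the 2HG-producing NT line was scored as %Activity, normalised to DMSO and no-cell wells, from CellTiter-Glo luminescence after 48 hours' treatment.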
# IL1B secr inh = inflammasome signaling inhibition, IL-1 beta readout | THP-1 LPS/ATP IL-1B secretion, AlphaLISA, 16 h; stronger effect = lower value | activity change, % at 57.5 µM | hit rate 4.7% among 360,000; in the data active means activity change below about -50%; inconclusive means mostly about -30% to -49%
#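 THP-1 cells pretreated 1 hr with compounds (up to 57.5 uM final), then stimulated with LPS (250 ng/mL final) plus ATP (1.25 mM final); secreted IL-1B measured by AlphaLISA after 16 hr, decreased signal indicating inhibition.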
# HT1080 IDH1KD tx = HT-1080 IDH1 knockdown cell toxicity (counter line); HT-1080 IDH1 knockdown viability, ATP luminescence, 48 h; Potency, µM (top dose mostly 46.1 µM), for the others: at the highest dose activity, negative = toxicity, most hits filed as cytotoxic; hit rate 2% among 360,000;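 further: potency means the concentration at half of the fitted maximal effect; 0% = DMSO wells and -100% = cell-free medium wells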
#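 CellTiter-Glo luminescence after 48 h compound exposure at 37 degrees C of IDH1-knockdown HT-1080 cells in 5% FBS RPMI. %Activity scaled between DMSO wells and cell-free media wells, with curves fitted and assigned curve classes.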
# uPA surface inh = blocks generation of uPA at the cell surface | cell surface uPA generation assay, qHTS | Potency, µM (highest dose often 38.3 µM), inactives show at the highest dose activity change, negative = inhibition, most hits filed as inhibitors | hit rate 0.31% among 330,000; active means well fitted inhibition curve with a large enough effect; inconclusive means small, poorly fitted or top-dose-only effect; inactive means no such curve, though single readings can be large or run the other way; tested in mouse RAW 264.7 cells; further: potency means the concentration at half of the fitted maximal effect; nearly all actives have a fitted effect of over 55% in size
# TDP1 cell CPT = DT40-hTDP1 cell growth loss with CPT; hit rate 12% among 420,000; AID 686979; Potency, µM (top dose mostly 46.2 µM), for the others: at the highest dose activity change, negative = growth inhibition, most hits filed as inhibitors; chicken DT40 Tdp1-/-;hTDP1 cells + 20 nM CPT, ATP luminescence, 48 h; further: potency means the concentration at half of the fitted maximal effect; nearly all actives have a fitted effect of over 55% in size
#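 Chicken DT40 Tdp1-/- cells complemented with human TDP1, 400 cells/well, exposed to compounds plus 20 nM camptothecin for at least 48 h at 37 C; viability read as ATP content by CellTiter-Glo luminescence.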
# TDP1 cell noCPT = qHTS for Inhibitors of human tyrosyl-DNA phosphodiesterase 1 (TDP1): qHTS in cells in absence of CPT; Potency, µM (series often up to 46.2 µM), inactives show at the highest dose activity change, negative = growth inhibition, usual class: inhibitors; hit rate 15% among 420,000; AID 686978, 2013; DT40 Tdp1-/- hTDP1 cells, no CPT, ATP luminescence, 48 h; further: potency means the concentration at half of the fitted maximal effect; nearly all actives have a fitted effect of over 55% in size
#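 Compound effects on proliferation are scored in DT40 Tdp1-/-;hTDP1 cells in the absence of CPT. ATP levels (CellTiter-Glo luminescence) are recorded after a ≥48 hr, 37 °C incubation.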
# * hit, by the source's call; ? = inconclusive; nt = not tested or not shown; [ ] = another dose, or the depositor's remark. This is a sample that favours compounds with a hit; in the whole collection about 19% have one here. Unless noted, the call rests on the fitted dose curve; in most records, active means well fitted curve in the direction sought with a large enough effect; inconclusive means small, poorly fitted or top-dose-only effect, or another doubt; inactive means no such curve, though single readings can be large; an effect the other way counts as inactive or inconclusive. Unless noted, on the % scale 0 is the no-effect control and ±100 the full control effect.
SMILES,HT1080NT lethal,IL1B secr inh,HT1080 IDH1KD tx,uPA surface inh,TDP1 cell CPT,TDP1 cell noCPT
Cc1c(Cl)cccc1NC(=O)Nc1ccccc1C(N)=O,-11%,-7,-1%,?,4.1µM*,6.5µM*
CCCCc1c(-c2ccc(F)cc2F)ncn1CCc1ccccc1OC,?,-71*,?,nt,23µM*,26µM*
O=C1Cc2cc(O)ccc2O1,0%,-8,-3%,7%,-6%,-12%
COC(=O)[C@@H]1CCCN1Cc1ccc2c(c1)CN(Cc1cccc(Cl)c1)CCO2,nt,nt,nt,nt,0%[9.04 µM],-25%
Cc1cccc(N2CCN(C(=O)CCCn3c(=O)[nH]c4ccsc4c3=O)CC2)c1C,nt,nt,nt,nt,21µM*,?
Cc1c(S(=O)(=O)Nc2ccc(Oc3ccccc3)cc2)c(=O)n(C)c(=O)n1C,-1%,12,-1%,-13%,-1%,-5%
COc1cccc(CCC(=O)N(C)C2CCCN(Cc3ccccc3F)C2)c1 (configuration not stated),3%,11,-3%,5%,-17%,?
O=[N+]([O-])c1ccc(N2CCN(S(=O)(=O)c3ccc(Cl)cc3)CC2)cc1NCC1CCCO1 (configuration not stated),5%,-2,4%,9%,-8%,-5%
O=S(=O)(/N=C(\Sc1ccccc1)c1ccccc1)c1ccc(Cl)cc1,1%,-53*,-24%,nt,13µM*,11µM*
COc1ccc(CNC(=O)c2cccc(N3CCCS3(=O)=O)c2)cc1OC,nt,nt,nt,nt,10µM*,7.3µM*
CCCCC1=CC2=C(c3ccco3)C(=O)C(C)(OC(=O)c3ccc(OC)cc3)C(=O)C2=CN1CC1CC1 (configuration not stated),-9%,-21,-2%,-14%,8.2µM*,18µM*
Cc1cc(C)cc(C(=O)n2nc(C)c(S(=O)(=O)N3CCOCC3)c2C)c1,nt,nt,nt,nt,-20%,2%
Cc1cccc(COc2ccc(/C=C3/C(=O)N(C)C(=S)N3C)cc2)c1,6%,-16,10%,3%,?,?
COC(=O)[C@]12CCCCC=C1N(Cc1ccc(Cl)cc1Cl)C(=O)[C@H](CC(=O)N1CCSCC1)C2,-14%,0,-24%,nt,?,16µM*
Cc1ccc(S(=O)(=O)c2nc(Cc3ccccc3)oc2N2CCOCC2)cc1,9%,-5,6%,-1%,1%,-18%
Cc1onc(-c2ccccc2)c1CNC(=O)Nc1ccc(C(F)(F)F)cc1,-20%,nt,?,6%,?,16µM*
Cc1cccc(CCn2c(=O)c3ccccc3n(Cc3cccc(F)c3)c2=O)c1,nt,nt,nt,nt,18µM*,23µM*
Cc1ccc(NC(=O)Cn2c(O)c(N=NC(=O)c3ccncc3)c3ccccc32)cc1,14%,53,13%,-1%,?,-2%
O=C(CCN1N=C(c2ccccc2)CCC1=O)NCC1COc2ccccc2O1 (configuration not stated),0%,0,3%,4%,-15%,-9%
C=C1C(=O)C2=CC1CCC(=O)C1(C)CCC(OC(C)=O)C(C)(C)C1CC2O (configuration not stated),-24%,-107*,5.8µM*,8%,2.1µM*,2.1µM*
Cc1ncc([N+](=O)[O-])n1CC(=O)Nc1ccccc1Cl,2%,13,9%,nt,-4%,-12%
N#CCCN(CCCN1CCOCC1)CN1C(=O)c2ccccc2C1=O,-1%,0,6%,nt,4%,?
COc1ccc(C)cc1NC(=O)CSc1ncc2c(n1)-c1ccc(Cl)cc1N(Cc1ccccc1)S2(=O)=O,nt,nt,nt,nt,9.2µM*,?
O=C1C=CC(=O)N1c1ccc2ccccc2c1,4%,-18,6%,-8%,4.1µM*,5.2µM*
CC1(c2nc3ccccc3[nH]2)c2ccccc2C(=O)N1Cc1ccccn1 (configuration not stated),19%,20,4%,nt,4%,-23%
CC1(Cc2cccc(C(F)(F)F)c2)C(=O)Nc2ccc(-c3ccc(F)c(Cl)c3)cc21 (configuration not stated),?,-70*,?,nt,?,23µM*

# Compound activity: PubChem BioAssay, National Center for Advancing Translational Sciences (NCATS)
